Records with an inconclusive call do not appear. Activity calls are given as the source filed them. Calls come from the whole dose curve; as a rule, active = well fitted cell-killing curve with a large enough effect; inconclusive = small, poorly fitted or top-dose-only effect, or effect the other way; inactive = no such curve, though single readings can be large or run the other way.
How the values were obtained:
[1] = Quantitative High-Throughput drug screen in 47 multiple myeloma cell lines against the NCATS MIPE library collection: OCIMY1_PLB cell viability assay (AID 1918979); note: nearly all actives have a fitted effect of over 35% in size
Summary of the method: (§1)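 Cells were exposed to library compounds for 48 hours, after which ATP was measured by CellTiter-Glo. Signal was taken as median relative luminescence units.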

[2] = Quantitative High-Throughput drug screen in 47 multiple myeloma cell lines against the NCATS MIPE library collection: MM1S_ATCC cell viability assay (AID 1918980); note: nearly all actives have a fitted effect of over 45% in size
Summary of the method: as §1

[3] = Quantitative High-Throughput drug screen in 47 multiple myeloma cell lines against the NCATS MIPE library collection: MM1R_ATCC cell viability assay (AID 1918981); note: nearly all actives have a fitted effect of over 35% in size
Summary of the method: as §1

[4] = Quantitative High-Throughput drug screen in 47 multiple myeloma cell lines against the NCATS MIPE library collection: LP1_DSMZ cell viability assay (AID 1918982); note: nearly all actives have a fitted effect of over 35% in size
Summary of the method: as §1

[5] = Quantitative High-Throughput drug screen in 47 multiple myeloma cell lines against the NCATS MIPE library collection: KMS28PE_JCRB cell viability assay (AID 1918983); note: nearly all actives have a fitted effect of over 35% in size
Summary of the method: as §1

[6] = Quantitative High-Throughput drug screen in 47 multiple myeloma cell lines against the NCATS MIPE library collection: L363_DSMZ cell viability assay (AID 1918984); note: nearly all actives have a fitted effect of over 40% in size
Summary of the method: as §1

[7] = Quantitative High-Throughput drug screen in 47 multiple myeloma cell lines against the NCATS MIPE library collection: KMS34_JCRB cell viability assay (AID 1918985); note: nearly all actives have a fitted effect of over 40% in size
Summary of the method: as §1

[8] = Quantitative High-Throughput drug screen in 47 multiple myeloma cell lines against the NCATS MIPE library collection: OCIMY7_PLB cell viability assay (AID 1918987); conditions: OCI-MY7 myeloma viability, CellTiter-Glo ATP, 48 h; viability (% of DMSO): at 45.8 µM (top of the series); note: nearly all actives have a fitted effect of over 65% in size
Summary of the method: as §1

[9] = Quantitative High-Throughput drug screen in 47 multiple myeloma cell lines against the NCATS MIPE library collection: OCIMY5_PLB cell viability assay (AID 1918988); note: nearly all actives have a fitted effect of over 65% in size
Summary of the method: as §1

[10] = Quantitative High-Throughput drug screen in 47 multiple myeloma cell lines against the NCATS MIPE library collection: OPM1_PLB cell viability assay (AID 1918989); note: nearly all actives have a fitted effect of over 40% in size
Summary of the method: as §1

[11] = Quantitative High-Throughput drug screen in 47 multiple myeloma cell lines against the NCATS MIPE library collection: SKMM1_PLB cell viability assay (AID 1919863); conditions: SKMM1 myeloma viability, CellTiter-Glo ATP, 48 h; viability: hits give low values; note: nearly all actives have a fitted effect of over 35% in size
Summary of the method: as §1

[12] = Quantitative High-Throughput drug screen in 47 multiple myeloma cell lines against the NCATS MIPE library collection: U266_ATCC cell viability assay (AID 1919864); note: nearly all actives have a fitted effect of over 35% in size
Summary of the method: as §1

[13] = Quantitative High-Throughput drug screen in 47 multiple myeloma cell lines against the NCATS MIPE library collection: XG6_PLB cell viability assay (AID 1919865); note: nearly all actives have a fitted effect of over 40% in size
Summary of the method: as §1

[14] = Quantitative High-Throughput drug screen in 47 multiple myeloma cell lines against the NCATS MIPE library collection: XG1_PLB cell viability assay (AID 1919866); note: nearly all actives have a fitted effect of over 35% in size
Summary of the method: as §1

[15] = Quantitative High-Throughput drug screen in 47 multiple myeloma cell lines against the NCATS MIPE library collection: VP6_DJ cell viability assay (AID 1919867); note: nearly all actives have a fitted effect of over 40% in size
Summary of the method: as §1

[16] = Quantitative High-Throughput drug screen in 47 multiple myeloma cell lines against the NCATS MIPE library collection: UTMC2_PLB cell viability assay (AID 1919868); conditions: CellTiter-Glo ATP luminescence, 48 h; viability (% of DMSO control): at 45.8 µM (top of the series); note: nearly all actives have a fitted effect of over 55% in size
Summary of the method: as §1

[17] = Quantitative High-Throughput drug screen in 47 multiple myeloma cell lines against the NCATS MIPE library collection: PE2_PLB cell viability assay (AID 1919869); note: nearly all actives have a fitted effect of over 35% in size
Summary of the method: as §1

[18] = Quantitative High-Throughput drug screen in 47 multiple myeloma cell lines against the NCATS MIPE library collection: PCM6_Riken cell viability assay (AID 1919870); note: nearly all actives have a fitted effect of over 30% in size
Summary of the method: as §1

[19] = Quantitative High-Throughput drug screen in 47 multiple myeloma cell lines against the NCATS MIPE library collection: RPMI8226_ATCC cell viability assay (AID 1919871); note: nearly all actives have a fitted effect of over 30% in size
Summary of the method: as §1

[20] = Quantitative High-Throughput drug screen in 47 multiple myeloma cell lines against the NCATS MIPE library collection: OPM2_DSMZ cell viability assay (AID 1919872); note: nearly all actives have a fitted effect of over 30% in size
Summary of the method: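 Viability readout: CellTiter-Glo luminescence following 5 min room-temperature incubation with reagent. Prior exposure: 48 h, 37C, humidified 5% CO2, 500 cells per well.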

Measured: Potency
Potency is the fitted concentration of half-maximal effect.

CCN(CC)Cc1ccc2cc(COC(=O)Nc3ccc(C(=O)NO)cc3)ccc2c1
active: [1] 1.32 µM | [2] 0.59 µM | [3] 0.332 µM | [4] 0.935 µM | [5] 0.662 µM | [6] 0.372 µM | [7] 0.418 µM | [8] 0.372 µM | [9] 0.372 µM | [10] 0.264 µM | [11] 0.935 µM | [12] 0.662 µM | [13] 1.66 µM | [14] 0.833 µM | [15] 0.132 µM | [16] 0.148 µM | [17] 0.935 µM | [18] 0.833 µM | [19] 1.05 µM | [20] 0.833 µM

CCCCCCCCc1ccc(CCC(N)(CO)CO)cc1
active: [1] 23.5 µM | [2] 7.43 µM | [3] 9.35 µM | [4] 13.2 µM | [5] 18.7 µM | [6] 4.18 µM | [7] 14.8 µM | [8] 11.8 µM | [9] 14.8 µM | [10] 4.69 µM | [11] 23.5 µM | [12] 16.6 µM | [13] 3.32 µM | [14] 4.18 µM | [15] 4.69 µM | [16] 9.35 µM | [17] 8.33 µM | [18] 3.72 µM | [20] 16.6 µM

NC(=NCCCCCCN=C(N)N=C(N)Nc1ccc(Cl)cc1)N=C(N)Nc1ccc(Cl)cc1
active: [1] 11.8 µM | [2] 2.09 µM | [3] 7.43 µM | [4] 11.8 µM | [5] 16.6 µM | [6] 8.33 µM | [7] 11.8 µM | [8] 2.96 µM | [9] 8.33 µM | [10] 2.64 µM | [11] 11.8 µM | [13] 2.35 µM | [14] 2.64 µM | [15] 2.35 µM | [16] 5.26 µM | [17] 6.62 µM | [18] 2.64 µM | [19] 16.6 µM | [20] 14.8 µM

Cn1cnc(=N)c2[nH]cnc21
active: [1] 0.743 µM | [2] 0.0935 µM | [3] 0.0935 µM | [4] 0.166 µM | [5] 0.105 µM | [6] 0.132 µM | [7] 0.132 µM | [8] 0.0662 µM | [9] 0.132 µM | [10] 0.0662 µM | [11] 0.209 µM | [13] 0.132 µM | [14] 0.166 µM | [15] 0.0662 µM | [16] 0.0935 µM | [18] 0.235 µM

— PubChem BioAssay (NCATS)
